# Read-outs that look alike come from different tables or passages of the source.
# How the values were obtained:
# [1] = system: MAP4K2; conditions: read-out: apparent Kd, n = 1
# [2] = system: MARK3; conditions: read-out: apparent Kd, n = 1
# [3] = compound concentrations:100 nM and 1000 nM (sheet 'Lestaurtinib' of Supplementary Table 1),run:Lestaurtinib_02364_R3,Plate:MR002
# [4] = compound concentrations:100 nM and 1000 nM (sheet 'Lestaurtinib' of Supplementary Table 1),run:Lestaurtinib_02367_R2,Plate:MR003
# [5] = compound concentrations:100 nM and 1000 nM (sheet 'Lestaurtinib' of Supplementary Table 1),run:Lestaurtinib_02381_R1,Plate:MR004
# [6] = compound concentrations:100 nM and 1000 nM (sheet 'Lestaurtinib' of Supplementary Table 1),run:Lestaurtinib_02407_R1,Plate:MR005
# [7] = compound concentrations:100 nM and 1000 nM (sheet 'Lestaurtinib' of Supplementary Table 1),run:Lestaurtinib_02407_R2,Plate:MR005
# [8] = compound concentrations:100 nM and 1000 nM (sheet 'Lestaurtinib' of Supplementary Table 1),run:Lestaurtinib_02422_R1,Plate:MR006
# [9] = compound concentrations:100 nM and 1000 nM (sheet 'Lestaurtinib' of Supplementary Table 1),run:Lestaurtinib_02422_R2,Plate:MR006
# [10] = compound concentrations:100 nM and 1000 nM (sheet 'Lestaurtinib' of Supplementary Table 1),run:Lestaurtinib_02437_R3,Plate:MR007
# [11] = compound concentrations:100 nM and 1000 nM (sheet 'Lestaurtinib' of Supplementary Table 1),run:Lestaurtinib_02438_R1,Plate:MR008
# [12] = compound concentrations:100 nM and 1000 nM (sheet 'Lestaurtinib' of Supplementary Table 1),run:Lestaurtinib_02438_R2,Plate:MR008
substance,measurement,setting,value
Lestaurtinib,potency estimated from few doses,[1]; [3],260 nM
same,potency estimated from few doses,[1]; [4],163 nM
same,potency estimated from few doses,[1]; [5],163 nM
same,potency estimated from few doses,"[1]; compound concentrations:100 nM and 1000 nM (sheet 'Lestaurtinib' of Supplementary Table 1),run:Lestaurtinib_02381_R3,Plate:MR004",229 nM
same,potency estimated from few doses,[1]; [6],134 nM
same,potency estimated from few doses,[1]; [7],149 nM
same,potency estimated from few doses,"[1]; compound concentrations:100 nM and 1000 nM (sheet 'Lestaurtinib' of Supplementary Table 1),run:Lestaurtinib_02407_R3,Plate:MR005",180 nM
same,potency estimated from few doses,[1]; [8],191 nM
same,potency estimated from few doses,[1]; [9],261 nM
same,potency estimated from few doses,"[1]; compound concentrations:100 nM and 1000 nM (sheet 'Lestaurtinib' of Supplementary Table 1),run:Lestaurtinib_02422_R3,Plate:MR006",163 nM
same,potency estimated from few doses,[1]; [10],29.8 nM
same,potency estimated from few doses,[1]; [11],151 nM
same,potency estimated from few doses,[1]; [12],277 nM
same,potency estimated from few doses,"[1]; compound concentrations:100 nM and 1000 nM (sheet 'Lestaurtinib' of Supplementary Table 1),run:Lestaurtinib_02473_R1,Plate:MR010",197 nM
same,potency estimated from few doses,"[1]; compound concentrations:100 nM and 1000 nM (sheet 'Lestaurtinib' of Supplementary Table 1),run:Lestaurtinib_02473_R2,Plate:MR010",202 nM
same,potency estimated from few doses,"[1]; compound concentrations:100 nM and 1000 nM (sheet 'Lestaurtinib' of Supplementary Table 1),run:Lestaurtinib_02482_R2,Plate:MR011",222 nM
same,potency estimated from few doses,"[1]; compound concentrations:100 nM and 1000 nM (sheet 'Lestaurtinib' of Supplementary Table 1),run:Lestaurtinib_02487_R2,Plate:MR012",182 nM
same,potency estimated from few doses,"[1]; compound concentrations:100 nM and 1000 nM (sheet 'Lestaurtinib' of Supplementary Table 1),run:Lestaurtinib_02487_R3,Plate:MR012",244 nM
same,potency estimated from few doses,"[1]; compound concentrations:100 nM and 1000 nM (sheet 'Lestaurtinib' of Supplementary Table 1),run:Lestaurtinib_02496_R1,Plate:MR013",231 nM
same,potency estimated from few doses,"[1]; compound concentrations:100 nM and 1000 nM (sheet 'Lestaurtinib' of Supplementary Table 1),run:Lestaurtinib_02566_R1,Plate:MR014",259 nM
same,potency estimated from few doses,"[1]; compound concentrations:100 nM and 1000 nM (sheet 'Lestaurtinib' of Supplementary Table 1),run:Lestaurtinib_02566_R2,Plate:MR014",180 nM
same,potency estimated from few doses,"[1]; compound concentrations:100 nM and 1000 nM (sheet 'Lestaurtinib' of Supplementary Table 1),run:Lestaurtinib_02566_R3,Plate:MR014",159 nM
same,potency estimated from few doses,"[1]; compound concentrations:100 nM and 1000 nM (sheet 'Lestaurtinib' of Supplementary Table 1),run:Lestaurtinib_02572_R1,Plate:MR015",196 nM
same,potency estimated from few doses,"[1]; compound concentrations:100 nM and 1000 nM (sheet 'Lestaurtinib' of Supplementary Table 1),run:Lestaurtinib_02572_R3,Plate:MR015",235 nM
same,potency estimated from few doses,"[1]; compound concentrations:100 nM and 1000 nM (sheet 'Lestaurtinib' of Supplementary Table 1),run:Lestaurtinib_02577_R1,Plate:MR016",199 nM
same,potency estimated from few doses,"[1]; compound concentrations:100 nM and 1000 nM (sheet 'Lestaurtinib' of Supplementary Table 1),run:Lestaurtinib_02577_R3,Plate:MR016",131 nM
same,potency estimated from few doses,"[1]; compound concentrations:100 nM and 1000 nM (sheet 'Lestaurtinib' of Supplementary Table 1),run:Lestaurtinib_02584_R3,Plate:MR017",245 nM
same,potency estimated from few doses,"[1]; compound concentrations:100 nM and 1000 nM (sheet 'Lestaurtinib' of Supplementary Table 1),run:Lestaurtinib_02601_R2,Plate:MR018",153 nM
same,potency estimated from few doses,"[1]; compound concentrations:100 nM and 1000 nM (sheet 'Lestaurtinib' of Supplementary Table 1),run:Lestaurtinib_02606_R1,Plate:MR019",184 nM
same,potency estimated from few doses,"[1]; compound concentrations:100 nM and 1000 nM (sheet 'Lestaurtinib' of Supplementary Table 1),run:Lestaurtinib_02606_R2,Plate:MR019",278 nM
same,potency estimated from few doses,"[1]; compound concentrations:100 nM and 1000 nM (sheet 'Lestaurtinib' of Supplementary Table 1),run:Lestaurtinib_02606_R3,Plate:MR019",191 nM
same,potency estimated from few doses,"[1]; compound concentrations:100 nM and 1000 nM (sheet 'Lestaurtinib' of Supplementary Table 1),run:Lestaurtinib_02724_R1,Plate:MR021",279 nM
same,potency estimated from few doses,"[1]; compound concentrations:100 nM and 1000 nM (sheet 'Lestaurtinib' of Supplementary Table 1),run:Lestaurtinib_02724_R2,Plate:MR021",279 nM
same,potency estimated from few doses,"[1]; compound concentrations:100 nM and 1000 nM (sheet 'Lestaurtinib' of Supplementary Table 1),run:Lestaurtinib_02724_R3,Plate:MR021",269 nM
same,potency estimated from few doses,"[1]; compound concentrations:100 nM and 1000 nM (sheet 'Lestaurtinib' of Supplementary Table 1),run:Lestaurtinib_02741_R1,Plate:MR023",191 nM
same,potency estimated from few doses,"[1]; compound concentrations:100 nM and 1000 nM (sheet 'Lestaurtinib' of Supplementary Table 1),run:Lestaurtinib_02741_R3,Plate:MR023",237 nM
same,potency estimated from few doses,"[1]; compound concentrations:100 nM and 1000 nM (sheet 'Lestaurtinib' of Supplementary Table 1),run:Lestaurtinib_02748_R2,Plate:MR024",289 nM
same,potency estimated from few doses,"[1]; compound concentrations:100 nM and 1000 nM (sheet 'Lestaurtinib' of Supplementary Table 1),run:Lestaurtinib_02752_R2,Plate:MR025",134 nM
same,potency estimated from few doses,"[1]; compound concentrations:100 nM and 1000 nM (sheet 'Lestaurtinib' of Supplementary Table 1),run:Lestaurtinib_02752_R3,Plate:MR025",136 nM
same,potency estimated from few doses,"[1]; compound concentrations:100 nM and 1000 nM (sheet 'Lestaurtinib' of Supplementary Table 1),run:Lestaurtinib_02765_R2,Plate:MR026",199 nM
same,potency estimated from few doses,"[1]; compound concentrations:100 nM and 1000 nM (sheet 'Lestaurtinib' of Supplementary Table 1),run:Lestaurtinib_02765_R3,Plate:MR026",158 nM
same,potency estimated from few doses,"[1]; compound concentrations:100 nM and 1000 nM (sheet 'Lestaurtinib' of Supplementary Table 1),run:Lestaurtinib_02766_R2,Plate:MR027",220 nM
same,potency estimated from few doses,"[1]; compound concentrations:100 nM and 1000 nM (sheet 'Lestaurtinib' of Supplementary Table 1),run:Lestaurtinib_02766_R3,Plate:MR027",231 nM
same,potency estimated from few doses,"[1]; compound concentrations:100 nM and 1000 nM (sheet 'Lestaurtinib' of Supplementary Table 1),run:Lestaurtinib_02768_R1,Plate:MR028",190 nM
same,potency estimated from few doses,"[1]; compound concentrations:100 nM and 1000 nM (sheet 'Lestaurtinib' of Supplementary Table 1),run:Lestaurtinib_02768_R3,Plate:MR028",196 nM
same,potency estimated from few doses,"[1]; compound concentrations:100 nM and 1000 nM (sheet 'Lestaurtinib' of Supplementary Table 1),run:Lestaurtinib_02795_R1,Plate:MR022",199 nM
same,potency estimated from few doses,"[1]; compound concentrations:100 nM and 1000 nM (sheet 'Lestaurtinib' of Supplementary Table 1),run:Lestaurtinib_02795_R2,Plate:MR022",146 nM
same,potency estimated from few doses,"[1]; compound concentrations:100 nM and 1000 nM (sheet 'Lestaurtinib' of Supplementary Table 1),run:Lestaurtinib_02795_R3,Plate:MR022",377 nM
same,potency estimated from few doses,"[1]; compound concentrations:100 nM and 1000 nM (sheet 'Lestaurtinib' of Supplementary Table 1),run:Lestaurtinib_02802_R3,Plate:MR029",290 nM
same,potency estimated from few doses,"[1]; compound concentrations:100 nM and 1000 nM (sheet 'Lestaurtinib' of Supplementary Table 1),run:Lestaurtinib_02896_R2,Plate:MR030",215 nM
same,potency estimated from few doses,"[1]; compound concentrations:100 nM and 1000 nM (sheet 'Lestaurtinib' of Supplementary Table 1),run:Lestaurtinib_03172_R2,Plate:MR031",295 nM
same,potency estimated from few doses,"[1]; compound concentrations:100 nM and 1000 nM (sheet 'Lestaurtinib' of Supplementary Table 1),run:Lestaurtinib_03172_R3,Plate:MR031",235 nM
same,potency estimated from few doses,"[1]; compound concentrations:100 nM and 1000 nM (sheet 'Lestaurtinib' of Supplementary Table 1),run:Lestaurtinib_03252_R1,Plate:MR032",130 nM
same,potency estimated from few doses,"[1]; compound concentrations:100 nM and 1000 nM (sheet 'Lestaurtinib' of Supplementary Table 1),run:Lestaurtinib_03260_R1,Plate:MR033",372 nM
same,potency estimated from few doses,"[1]; compound concentrations:100 nM and 1000 nM (sheet 'Lestaurtinib' of Supplementary Table 1),run:Lestaurtinib_03260_R3,Plate:MR033",228 nM
same,potency estimated from few doses,"[2]; compound concentrations:100 nM and 1000 nM (sheet 'Lestaurtinib' of Supplementary Table 1),run:Lestaurtinib_02364_R1,Plate:MR002",132 nM
same,potency estimated from few doses,[2]; [3],180 nM
same,potency estimated from few doses,"[2]; compound concentrations:100 nM and 1000 nM (sheet 'Lestaurtinib' of Supplementary Table 1),run:Lestaurtinib_02367_R1,Plate:MR003",92.8 nM
same,potency estimated from few doses,[2]; [4],160 nM
same,potency estimated from few doses,[2]; [5],132 nM
same,potency estimated from few doses,"[2]; compound concentrations:100 nM and 1000 nM (sheet 'Lestaurtinib' of Supplementary Table 1),run:Lestaurtinib_02381_R2,Plate:MR004",167 nM
same,potency estimated from few doses,[2]; [6],160 nM
same,potency estimated from few doses,[2]; [7],151 nM
same,potency estimated from few doses,[2]; [8],169 nM
same,potency estimated from few doses,[2]; [9],52.3 nM
same,potency estimated from few doses,"[2]; compound concentrations:100 nM and 1000 nM (sheet 'Lestaurtinib' of Supplementary Table 1),run:Lestaurtinib_02437_R1,Plate:MR007",151 nM
same,potency estimated from few doses,"[2]; compound concentrations:100 nM and 1000 nM (sheet 'Lestaurtinib' of Supplementary Table 1),run:Lestaurtinib_02437_R2,Plate:MR007",133 nM
same,potency estimated from few doses,[2]; [10],23.2 nM
same,potency estimated from few doses,[2]; [11],196 nM
same,potency estimated from few doses,[2]; [12],160 nM
same,potency estimated from few doses,"[2]; compound concentrations:100 nM and 1000 nM (sheet 'Lestaurtinib' of Supplementary Table 1),run:Lestaurtinib_02443_R1,Plate:MR009",202 nM
same,potency estimated from few doses,"[2]; compound concentrations:100 nM and 1000 nM (sheet 'Lestaurtinib' of Supplementary Table 1),run:Lestaurtinib_02443_R2,Plate:MR009",181 nM
